The list is not random: actives were taken first. Their share in the collection is about 4.9%.
HSF-1 act – increases HSF-1 driven luciferase reporter signal. NIH3T3-HGL HSF-1 luciferase reporter, MG132, 8 h; 100% = twice DMSO control signal. activation, % at 9 µM. 300,000 compounds, 1.7% hits;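 active = mean replicate activation of at least 50% with a set share of replicates each reaching 50%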;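 also: 0% = median of the neutral control wells and 100% = twice that signal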
MPTP block – blocks calcium-induced mitochondrial swelling; isolated mouse mitochondria, Ca2+ swelling absorbance, 30 min; inhibition, % at 10 µM; 360,000 compounds, 1.4% hits;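 active = inhibition of 50% or more, scaled per plate between neutral and stimulator controls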;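 also: 0% = DMSO wells given calcium and 100% = 1 mM EGTA wells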
HSP90 inh – HSP90 refolding inhibition in rabbit reticulocyte lysate; luciferase refolding luminescence, 3 h; inhibition, % at 5.6 µM; 290,000 compounds, 0.91% hits;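 active = inhibition above the screen-wide mean plus 3 SD, computed separately per campaign, cut at about 16% in these data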;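 also: 0% = DMSO wells and 100% = 60 µM geldanamycin wells; inhibitors lower the luminescence because luciferase stays unfolded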
dFosB activator – mouse delta FosB homodimer activation. activation, % at 25 µM. 340,000 compounds, 0.99% hits. P13346. purified delta FosB, TAMRA-CDK5 oligo fluorescence polarization; percent of positive-control signal above neutral wells;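 active = mean activation above about 17%, with every replicate also reaching it, limit read from the data, passing the limit was not always enough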
Target sequence (P13346 whole entry, looked up): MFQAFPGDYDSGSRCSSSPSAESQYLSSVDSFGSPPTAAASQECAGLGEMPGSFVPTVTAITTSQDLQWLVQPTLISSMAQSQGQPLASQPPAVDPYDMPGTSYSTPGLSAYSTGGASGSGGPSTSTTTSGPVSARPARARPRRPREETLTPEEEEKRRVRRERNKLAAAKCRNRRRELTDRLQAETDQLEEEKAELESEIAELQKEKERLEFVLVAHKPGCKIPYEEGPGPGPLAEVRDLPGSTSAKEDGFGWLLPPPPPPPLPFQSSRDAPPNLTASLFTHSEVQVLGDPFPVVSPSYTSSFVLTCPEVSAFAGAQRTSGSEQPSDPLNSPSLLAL
HSF1 inhib – HSF1 inhibition. NIH3T3-HGL HSE-luciferase, MG132-induced, luminescence 8 h; hits give low values. activity change, negative = inhibition, % at 7.5 µM (by protocol). 300,000 compounds, 0.77% hits. AID 2098;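 active = more than half of replicate wells show activity change below -50%, luminescence cut by over half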;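 also: luciferase reports HSF-1 transcriptional activity via heat shock element; 0% = median of DMSO wells and -100% = zero luminescence signal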
Platelet DG rel – modulates dense granule release in human platelets; inhibition, %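 (compounds screened at 7.5 µM in platelet-rich plasma)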; 300,000 compounds, 0.22% hits; AID 1663; human platelet-rich plasma, SFLLRN dense granule ATP release, luminescence;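 active = mean replicate score, as percent of positive control, at or above 50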
MPTP counter – mitochondrial membrane potential, counter-screen | shares compounds with MPTP block | isolated mitochondria, Rhodamine 123 fluorescence | 5,000 compounds, 78% hits | inhibition, % at 10 µM; in the data active = inhibition above about 22%;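 also: 0% = DMSO vehicle and 100% = positive control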
An asterisk follows results filed as active.

Screening NC(=S)n1[nH]c(-c2ccc([N+](=O)[O-])cc2)c(N=Nc2ccc(Cl)cc2)c1=O returned MPTP block 105.8*, HSP90 inh 7.6, dFosB activator -17.8 and MPTP counter 93.0*.
For Cc1ccc(-c2noc(CNS(=O)(=O)c3ccccc3)n2)cc1 the results were HSF-1 act 4.6, MPTP block 0.7, HSP90 inh -6.7, dFosB activator -9.3, HSF1 inhib 6.9 and Platelet DG rel -11.7.
For O=C(Nc1ccc(Cl)cc1)NC1CCCC1Cc1ccco1 (stereo unspecified) the results were HSF-1 act 26.1, MPTP block 102.9*, HSP90 inh 7.9, dFosB activator -8.3, HSF1 inhib 11.1, Platelet DG rel -2.8 and MPTP counter 88.0*.
For CC1CCc2c(C(=O)Nc3nccs3)csc2C1 (stereo unspecified) the results were HSF-1 act 26.9, MPTP block 1.0, HSP90 inh -1.0, dFosB activator -6.2, HSF1 inhib 9.0 and Platelet DG rel -3.0.
CCn1nc([N+](=O)[O-])c(C(C#N)c2nc3ccccc3n2C)c(Cl)c1=O (stereo unspecified) was read as HSF-1 act -6.4, MPTP block 53.8*, HSP90 inh -0.1, dFosB activator -10.3, HSF1 inhib 4.8, Platelet DG rel 2.1 and MPTP counter 66.5*.
Screening CC(=O)Nc1ccc(S(=O)(=O)Nc2ccc3nc(C)sc3c2)cc1 returned MPTP block 59.3*, dFosB activator -5.8 and MPTP counter 83.0*.
`CC1(C)OC2C(O1)[C@@H](CO)O[C@H]2n1cnc2c(N)ncnc21` (stereo partly specified) gave HSF-1 act 5.6, MPTP block 1.4, HSP90 inh -2.9, dFosB activator -12.8, HSF1 inhib -5.2 and Platelet DG rel 8.0.
CCCCNC(=S)Nc1ccc(Oc2ccccc2)cc1 was read as MPTP block 76.0*, HSP90 inh -2.3, dFosB activator -4.6, Platelet DG rel -10.0 and MPTP counter 91.4*.
`CCO[C@@H]1OC(C(=O)NC2CC2)=C[C@H](c2ccc(Br)cc2)[C@H]1CCCO` gave HSF-1 act -8.6, MPTP block -0.6, dFosB activator 4.8, HSF1 inhib 2.9 and Platelet DG rel 2.2.
For COc1ccc(NC(=O)NC23CC4(C)CC(C)(CC(C)(C4)C2)C3)cc1OC the results were HSF-1 act 9.8, MPTP block 76.5*, HSP90 inh 0.6, dFosB activator -14.1, HSF1 inhib 10.1, Platelet DG rel -0.7 and MPTP counter 50.8*.
`O=C1C2CC=CCC2C(=O)N1Cc1ccccc1` (stereo unspecified) gave HSF-1 act -6.0, MPTP block -0.7, HSP90 inh 3.0, dFosB activator 4.8, HSF1 inhib -1.9 and Platelet DG rel -2.8.
CC(C)c1noc2ncc(C(=O)c3cc(Cl)cc(Cl)c3O)cc12 was read as HSF-1 act 34.0, MPTP block 93.8*, HSP90 inh 2.9, dFosB activator 10.3, HSF1 inhib 2.7, Platelet DG rel -4.6 and MPTP counter 105.3*.
For Cc1ccc(C2C(C(=O)c3cccs3)=C(O)C(=O)N2c2nnc(C)s2)cc1 (stereo unspecified) the results were HSF-1 act 13.9, MPTP block 0.0, HSP90 inh 1.1, dFosB activator -0.3, HSF1 inhib 3.4 and Platelet DG rel -2.0.
Cc1nc2ccc(NS(=O)(=O)c3ccc(F)c(F)c3)cc2s1 was read as MPTP block 5.5 and dFosB activator 6.6.
For Cc1cc(C)c2c(=O)n3c(nc2c1)C(Cc1ccc(O)cc1)NC(=O)c1cc2ccccc2cc1-3 (stereo unspecified) the results were MPTP block -1.8.
Screening COc1ccc(C(=O)N/N=C/c2sc3ccccc3c2O)cc1 returned HSF-1 act 10.4, MPTP block 7.1, HSP90 inh 14.7, dFosB activator 4.8, HSF1 inhib -2.7 and Platelet DG rel -15.9.
For O=C(NCc1nc(-c2ccc(C(F)(F)F)cc2)no1)Nc1cc(Cl)cc(Cl)c1 the results were HSF-1 act -9.9, MPTP block 83.6*, HSP90 inh -3.9, dFosB activator 14.8, HSF1 inhib -11.4, Platelet DG rel -5.6 and MPTP counter 69.5*.
For O=S(=O)(c1cc(F)ccc1F)N1CCN(c2ncnc3ccccc23)CC1 the results were MPTP block 94.6*, dFosB activator -16.0 and MPTP counter 91.8*.
Screening CN(Cc1ccccc1C(F)(F)F)C(=O)C1CCC(=O)N(CC2CCCCC2)C1 (stereo unspecified) returned MPTP block 0.8.
`Cc1c(Cl)cccc1NC(=S)NCCC(c1ccccc1)c1ccccc1` gave HSF-1 act -5.2, MPTP block 62.4*, HSP90 inh -1.5, dFosB activator -9.3, HSF1 inhib 3.2, Platelet DG rel -0.2 and MPTP counter 87.2*.
`COC(=O)C1=C(C)N(Cc2ccccc2)C(=NCc2cccc(C(F)(F)F)c2)N[C@H]1c1cccc(C(F)(F)F)c1` gave MPTP block 88.1*, dFosB activator -13.3 and MPTP counter -0.8.
For Cc1cc(NC(=O)CCSc2ccc(Cl)cc2)no1 the results were HSF-1 act 9.2, MPTP block 1.3, HSP90 inh 0.8, dFosB activator -2.4, HSF1 inhib 15.8 and Platelet DG rel 4.0.
Screening Cc1ccnc(Nc2nc(-c3c(C)nc4sccn34)cs2)c1 returned HSF-1 act -1.8, MPTP block 63.3*, HSP90 inh 1.9, dFosB activator 0.5, HSF1 inhib 3.0, Platelet DG rel 13.9 and MPTP counter 21.0*.
Screening Cc1ccc2nc(Cl)c(/C=N/Nc3nc(C)cc(C)n3)c(=O)n2c1 returned HSF-1 act 16.3, MPTP block 0.0, HSP90 inh 4.9, dFosB activator -1.6, HSF1 inhib 5.5 and Platelet DG rel 12.5.
Screening N#CCc1ccc(OC(=O)c2cccnc2Cl)cc1 returned HSF-1 act -1.8, MPTP block 0.8, dFosB activator -4.2, HSF1 inhib -4.7 and Platelet DG rel -1.4.
For C=CCn1c2ccccc2c(=O)c2cc(C#Cc3ccsc3)ccc21 the results were HSF-1 act 9.7, HSP90 inh 1.5, HSF1 inhib 10.8 and Platelet DG rel 6.5.
Screening Cc1cnc(NC(=O)Cc2c[nH]c3ccccc23)s1 returned HSF-1 act 13.6, MPTP block -0.3, HSP90 inh 2.2, dFosB activator -5.1, HSF1 inhib 16.4 and Platelet DG rel 2.6.
Screening Cc1ccc(-c2noc(CCC(=O)Nc3ccc4c(c3)OCO4)n2)cc1 returned HSF-1 act 14.3, MPTP block 52.3*, HSP90 inh -2.4, dFosB activator -1.6, HSF1 inhib -1.8, Platelet DG rel 1.3 and MPTP counter 26.4*.

Screening data from PubChem BioAssay.
